# From PubChem BioAssay (NCI)
# The panel holds about 83,000 compounds, 20% with a hit somewhere; the sample as a whole holds those more often.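 Cells were grown in 96-well plates and exposed to the test compound at a single concentration for 48 hours; results are reported as percent growth, with values below 10 considered active.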 Unmarked numbers belong to inactive results. Active and inactive are the calls of the source.
# Test system: HL-60(TB) leukemia
# Assay: NCI-60 one-dose screen, 48 h (100 = growth as untreated, 0 = no growth, -100 = all killed)
# Conditions: 10 µM unless noted
row,Compound,growth
1,Cc1ccccc1NC1CC(=O)N(c2ccc(Cl)cc2Cl)C1=O (stereo not drawn),102%
2,Oc1ccc(-c2nnc(SCc3ccc(O)c4ncccc34)o2)cc1,5.77% (active)
3,CC(=O)Nc1ccc(NC(=O)Nc2cccc(-c3nc(-c4ccc(NC(=O)c5cccs5)cc4Cl)no3)c2)cc1C(F)(F)F,5.88% (active)
4,CSc1ccc(/C(=N/N=C(N)N)c2ccccc2)cc1,-17.1% (active)
5,O=C(CSc1nnc(-c2ccc(Cl)cc2)n1-c1ccccc1)Nc1ccccc1Cl,91.8%
6,CNC(=O)c1cc(-n2ccc3cc(NC(=O)Nc4ccc(N5CCOCC5)c(C(F)(F)F)c4)ccc32)ccn1,-37.1% (active)
7,N#Cc1cnc2ccc(-c3cnc4[nH]ncc4c3)cc2c1N1CCc2cc(F)c(Cl)cc21,1.45% (active)
8,O=C1[C@H]2Cc3c([nH]c4ccccc34)[C@@H](c3ccc(Cl)cc3)N2C(=O)CN1C1CCN(Cc2c(Cl)cccc2Cl)CC1,108%
9,Oc1ccc(CSc2nnc(-c3ccc(Br)cc3)o2)c2cccnc12,23%
10,CN(c1ccc(F)cc1)S(=O)(=O)c1ccc(-c2cnc(C3CC3)o2)cc1,-15.8% (active)
11,NCCNC(=O)c1cccc(COc2ccccc2NC(=O)c2cc(Cl)c(Cl)[nH]2)c1,88.9%
12,CCCNNC(=O)c1ccc(-c2ccc(NC(=O)CCCCCCC(=O)N[C@H](C(=O)N3C[C@H](O)C[C@H]3C(=O)N[C@@H](C)c3ccc(-c4scnc4C)cc3)C(C)(C)C)cc2)cc1,18.1%
13,CS(=O)(=O)Nc1cc(-c2ccc3ncc(C#N)c(Nc4cccc(Cl)c4F)c3c2)cnc1Cl,0.143% (active)
